# Experimental data as given in ChEMBL document CHEMBL3988442, “University of Dundee, Small-Polar-MMV Screening Library” (2021).
# For some of these results: Measured potencies and affinities stand elsewhere.
# Assays:
# Parameters in all cases: scale not given: direction of the effect not stated beside the values
# [1] = target: Protein translocase subunit SecA (Escherichia coli (strain K12)) (UniProt P10408); assay: Assay to Identify E. coli SecA ATPase Inhibitors; assay type: functional; settings: 30 µM
# [2] = target: T1, Ubiquitin-activating enzyme e1, putative (Leishmania donovani (strain BPK282A1)) (UniProt E9BSI1); assay: Leishmania donovani Ubiquitin Activating Enzyme (LdE1); assay type: functional; settings: 30 µM
# T1 sequence (whole entry): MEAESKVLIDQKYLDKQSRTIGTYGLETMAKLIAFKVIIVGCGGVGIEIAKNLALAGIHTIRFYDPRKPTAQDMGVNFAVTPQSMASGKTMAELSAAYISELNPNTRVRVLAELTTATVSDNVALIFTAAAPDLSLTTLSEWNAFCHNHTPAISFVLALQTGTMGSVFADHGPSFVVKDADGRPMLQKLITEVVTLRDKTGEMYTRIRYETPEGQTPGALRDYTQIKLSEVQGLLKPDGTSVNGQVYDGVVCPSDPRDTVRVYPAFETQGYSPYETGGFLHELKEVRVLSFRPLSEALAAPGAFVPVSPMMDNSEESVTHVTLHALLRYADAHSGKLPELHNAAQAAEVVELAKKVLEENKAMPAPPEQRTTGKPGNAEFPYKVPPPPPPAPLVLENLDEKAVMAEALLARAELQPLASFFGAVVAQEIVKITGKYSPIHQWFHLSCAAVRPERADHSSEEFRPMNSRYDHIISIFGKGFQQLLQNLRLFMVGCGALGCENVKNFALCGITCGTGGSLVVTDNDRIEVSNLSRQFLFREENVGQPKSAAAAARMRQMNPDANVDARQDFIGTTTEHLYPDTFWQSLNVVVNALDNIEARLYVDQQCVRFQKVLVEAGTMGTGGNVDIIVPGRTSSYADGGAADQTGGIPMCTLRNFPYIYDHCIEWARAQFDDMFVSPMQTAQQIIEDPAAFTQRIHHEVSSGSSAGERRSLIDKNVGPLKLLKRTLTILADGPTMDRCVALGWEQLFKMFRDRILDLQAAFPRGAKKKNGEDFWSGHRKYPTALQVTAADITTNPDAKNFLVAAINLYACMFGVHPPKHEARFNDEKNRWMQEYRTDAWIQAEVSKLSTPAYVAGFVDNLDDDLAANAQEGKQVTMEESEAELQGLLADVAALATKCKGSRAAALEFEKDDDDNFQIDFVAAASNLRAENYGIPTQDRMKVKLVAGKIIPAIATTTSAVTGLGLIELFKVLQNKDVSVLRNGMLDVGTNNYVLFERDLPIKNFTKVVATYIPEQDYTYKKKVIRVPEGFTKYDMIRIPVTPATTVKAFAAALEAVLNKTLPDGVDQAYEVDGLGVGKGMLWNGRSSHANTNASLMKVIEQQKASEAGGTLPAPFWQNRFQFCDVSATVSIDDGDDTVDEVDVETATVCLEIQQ
# [3] = target: AMP-activated protein kinase, AMPK (Homo sapiens) (UniProt P54646+O43741+P54619+Q9UGJ0+Q9Y478+Q13131+Q9UGI9); assay: AMP-dependent Kinase enzyme assay. An in vitro enzyme assay that detects ADP turnover that is directly proportional to AMPK activity. This uses naive AMPK that is activated during the assay with MK-8722; assay type: functional; settings: 30 µM
# [4] = target: Sialic acid-binding Ig-like lectin 9 (Homo sapiens) (UniProt Q9Y336); assay: Hs-Siglec9 ALPHAscreen SOP 20170721; settings: 10 µM
# [5] = system: Trypanosoma cruzi; assay: Trypanosoma cruzi phosphomannomutase and mannose-1-phosphate guanylyltransferase assay; assay type: functional; settings: 10 µM
# [6] = target: T2, Arginase-2, mitochondrial (Homo sapiens) (UniProt P78540); assay: in vitro enzyme assay to detect the production of urea directly proportional to the activity of Arginase II; assay type: functional; settings: 33.3 µM; further: in the data most compounds retested in dose-response had high values
# T2 sequence (whole entry): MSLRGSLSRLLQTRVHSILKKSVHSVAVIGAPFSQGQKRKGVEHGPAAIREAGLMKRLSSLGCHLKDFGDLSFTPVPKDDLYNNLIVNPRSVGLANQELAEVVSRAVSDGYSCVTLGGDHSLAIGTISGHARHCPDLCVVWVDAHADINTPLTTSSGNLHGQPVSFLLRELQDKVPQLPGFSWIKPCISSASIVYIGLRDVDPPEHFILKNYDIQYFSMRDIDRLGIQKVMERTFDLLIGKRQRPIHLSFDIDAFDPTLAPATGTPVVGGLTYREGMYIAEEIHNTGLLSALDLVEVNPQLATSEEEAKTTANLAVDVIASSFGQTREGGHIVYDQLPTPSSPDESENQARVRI
# [7] = target: T3, Proteasome subunit beta (Trypanosoma cruzi) (UniProt O96673); assay: Trypanosoma cruzi proteasome chymotrypsin-like activity (TcProtChymo) assay.; further: in the data most compounds retested in dose-response had high values; assay type: functional; settings: 9.37 µM
# T3 sequence (whole entry): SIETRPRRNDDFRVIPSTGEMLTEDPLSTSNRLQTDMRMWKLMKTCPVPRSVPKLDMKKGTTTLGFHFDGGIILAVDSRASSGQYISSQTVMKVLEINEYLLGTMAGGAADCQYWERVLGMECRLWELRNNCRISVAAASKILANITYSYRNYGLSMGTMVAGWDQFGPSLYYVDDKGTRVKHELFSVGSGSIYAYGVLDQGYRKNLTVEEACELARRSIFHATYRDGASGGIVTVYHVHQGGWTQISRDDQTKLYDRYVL
# [8] = species: Homo sapiens; assay: To identify inhibition of the IFN signalling (Jak-Stat) pathway via expression of an eGFP reporter gene under the control of an IFN-stimulated response element (ISRE) containing MxA promoter.; assay type: functional; settings: 30 µM
# [9] = target: T4, Tyrosyl-tRNA synthetase, putative (Trypanosoma cruzi (strain CL Brener)) (UniProt Q4DSP6); assay: Trypanosoma cruzi tyrosyl tRNA synthetase (TcYRS) _High Tyrosine SOP; assay type: functional; settings: 30 µM; further: in the data most compounds retested in dose-response had high values
# T4 sequence (whole entry): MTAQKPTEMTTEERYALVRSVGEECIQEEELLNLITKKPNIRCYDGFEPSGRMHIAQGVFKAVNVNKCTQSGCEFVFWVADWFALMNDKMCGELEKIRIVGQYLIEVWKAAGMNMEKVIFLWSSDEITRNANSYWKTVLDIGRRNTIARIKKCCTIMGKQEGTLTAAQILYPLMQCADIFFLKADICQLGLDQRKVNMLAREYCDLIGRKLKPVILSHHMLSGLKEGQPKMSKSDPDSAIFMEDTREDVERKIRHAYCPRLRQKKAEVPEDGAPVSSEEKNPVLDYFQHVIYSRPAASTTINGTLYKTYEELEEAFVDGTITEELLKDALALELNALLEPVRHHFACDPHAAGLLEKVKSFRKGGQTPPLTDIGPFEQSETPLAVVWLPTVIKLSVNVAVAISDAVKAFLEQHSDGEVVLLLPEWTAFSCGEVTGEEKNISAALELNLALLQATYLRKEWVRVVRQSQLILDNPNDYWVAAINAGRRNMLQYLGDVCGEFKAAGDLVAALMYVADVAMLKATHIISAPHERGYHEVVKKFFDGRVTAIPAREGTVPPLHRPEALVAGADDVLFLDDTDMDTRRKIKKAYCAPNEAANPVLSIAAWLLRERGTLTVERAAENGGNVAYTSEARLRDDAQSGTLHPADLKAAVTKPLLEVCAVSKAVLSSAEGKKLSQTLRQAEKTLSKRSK
# [10] = target: T4, Tyrosyl-tRNA synthetase, putative (Trypanosoma cruzi (strain CL Brener)); assay: Trypanosoma cruzi tyrosyl tRNA synthetase (TcYRS) SOP; assay type: functional; settings: 30 µM
# [11] = target: Chromo domain-containing protein 1 (Saccharomyces cerevisiae (strain ATCC 204508 / S288c) (Baker's yeast)) (UniProt P32657); assay: ScCHD-1 Enzyme Inhibition Assay; assay type: functional; settings: 30 µM; further: in the data most compounds retested in dose-response had high values
# Sequence of Chromo domain-containing protein 1 (Saccharomyces cerevisiae (strain ATCC 204508 / S288c) (Baker's yeast)) (P32657 whole entry, the tested form may be a part): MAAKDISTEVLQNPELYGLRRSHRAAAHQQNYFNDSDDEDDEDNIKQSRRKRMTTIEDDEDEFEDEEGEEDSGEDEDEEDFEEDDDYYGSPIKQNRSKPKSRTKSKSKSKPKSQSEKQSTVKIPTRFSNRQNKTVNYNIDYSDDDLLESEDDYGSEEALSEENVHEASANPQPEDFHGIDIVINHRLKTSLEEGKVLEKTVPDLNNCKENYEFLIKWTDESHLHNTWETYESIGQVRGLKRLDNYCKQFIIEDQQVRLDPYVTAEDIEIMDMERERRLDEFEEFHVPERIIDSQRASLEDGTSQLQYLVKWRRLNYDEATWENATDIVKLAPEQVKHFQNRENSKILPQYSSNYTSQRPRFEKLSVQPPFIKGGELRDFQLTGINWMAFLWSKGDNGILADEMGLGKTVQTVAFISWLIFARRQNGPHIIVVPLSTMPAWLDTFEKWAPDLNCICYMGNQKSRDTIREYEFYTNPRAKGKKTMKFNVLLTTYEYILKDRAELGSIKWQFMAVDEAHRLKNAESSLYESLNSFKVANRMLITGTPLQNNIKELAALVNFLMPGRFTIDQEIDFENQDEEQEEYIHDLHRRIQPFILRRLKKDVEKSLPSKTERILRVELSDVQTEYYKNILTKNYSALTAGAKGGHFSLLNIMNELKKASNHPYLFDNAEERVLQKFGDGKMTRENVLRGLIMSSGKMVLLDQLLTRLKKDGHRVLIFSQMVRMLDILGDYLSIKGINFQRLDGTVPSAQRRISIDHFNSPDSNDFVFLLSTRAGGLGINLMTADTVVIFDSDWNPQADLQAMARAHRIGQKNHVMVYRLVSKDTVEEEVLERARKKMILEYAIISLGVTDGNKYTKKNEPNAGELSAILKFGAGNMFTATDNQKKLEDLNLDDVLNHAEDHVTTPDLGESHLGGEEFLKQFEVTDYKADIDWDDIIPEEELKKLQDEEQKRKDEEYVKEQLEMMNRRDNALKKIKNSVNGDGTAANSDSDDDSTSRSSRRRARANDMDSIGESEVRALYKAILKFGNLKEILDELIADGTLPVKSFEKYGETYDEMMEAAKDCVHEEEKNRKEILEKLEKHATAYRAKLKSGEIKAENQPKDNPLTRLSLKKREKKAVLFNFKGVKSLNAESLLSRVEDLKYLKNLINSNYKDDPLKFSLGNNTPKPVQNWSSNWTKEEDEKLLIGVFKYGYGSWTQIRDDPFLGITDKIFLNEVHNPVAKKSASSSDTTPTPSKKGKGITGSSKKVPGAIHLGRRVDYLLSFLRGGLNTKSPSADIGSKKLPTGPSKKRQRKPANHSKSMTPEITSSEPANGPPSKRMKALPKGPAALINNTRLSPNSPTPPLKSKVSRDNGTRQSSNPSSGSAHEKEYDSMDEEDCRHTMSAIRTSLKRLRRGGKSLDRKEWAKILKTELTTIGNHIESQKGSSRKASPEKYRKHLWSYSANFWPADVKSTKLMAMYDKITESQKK
# Sequence of Sialic acid-binding Ig-like lectin 9 (Homo sapiens) (Q9Y336 whole entry): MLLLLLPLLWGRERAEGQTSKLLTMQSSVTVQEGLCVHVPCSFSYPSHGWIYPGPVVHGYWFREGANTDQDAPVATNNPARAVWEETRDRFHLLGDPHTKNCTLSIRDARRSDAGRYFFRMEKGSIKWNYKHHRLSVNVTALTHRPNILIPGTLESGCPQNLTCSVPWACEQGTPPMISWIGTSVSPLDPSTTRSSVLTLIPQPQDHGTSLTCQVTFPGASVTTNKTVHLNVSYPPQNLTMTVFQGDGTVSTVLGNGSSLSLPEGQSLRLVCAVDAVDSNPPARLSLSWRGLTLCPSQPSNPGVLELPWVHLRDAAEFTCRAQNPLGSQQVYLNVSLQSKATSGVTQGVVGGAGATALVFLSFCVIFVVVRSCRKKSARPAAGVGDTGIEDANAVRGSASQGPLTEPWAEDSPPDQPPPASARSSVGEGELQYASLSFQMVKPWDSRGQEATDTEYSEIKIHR
# Sequence of Protein translocase subunit SecA (Escherichia coli (strain K12)) (P10408 whole entry): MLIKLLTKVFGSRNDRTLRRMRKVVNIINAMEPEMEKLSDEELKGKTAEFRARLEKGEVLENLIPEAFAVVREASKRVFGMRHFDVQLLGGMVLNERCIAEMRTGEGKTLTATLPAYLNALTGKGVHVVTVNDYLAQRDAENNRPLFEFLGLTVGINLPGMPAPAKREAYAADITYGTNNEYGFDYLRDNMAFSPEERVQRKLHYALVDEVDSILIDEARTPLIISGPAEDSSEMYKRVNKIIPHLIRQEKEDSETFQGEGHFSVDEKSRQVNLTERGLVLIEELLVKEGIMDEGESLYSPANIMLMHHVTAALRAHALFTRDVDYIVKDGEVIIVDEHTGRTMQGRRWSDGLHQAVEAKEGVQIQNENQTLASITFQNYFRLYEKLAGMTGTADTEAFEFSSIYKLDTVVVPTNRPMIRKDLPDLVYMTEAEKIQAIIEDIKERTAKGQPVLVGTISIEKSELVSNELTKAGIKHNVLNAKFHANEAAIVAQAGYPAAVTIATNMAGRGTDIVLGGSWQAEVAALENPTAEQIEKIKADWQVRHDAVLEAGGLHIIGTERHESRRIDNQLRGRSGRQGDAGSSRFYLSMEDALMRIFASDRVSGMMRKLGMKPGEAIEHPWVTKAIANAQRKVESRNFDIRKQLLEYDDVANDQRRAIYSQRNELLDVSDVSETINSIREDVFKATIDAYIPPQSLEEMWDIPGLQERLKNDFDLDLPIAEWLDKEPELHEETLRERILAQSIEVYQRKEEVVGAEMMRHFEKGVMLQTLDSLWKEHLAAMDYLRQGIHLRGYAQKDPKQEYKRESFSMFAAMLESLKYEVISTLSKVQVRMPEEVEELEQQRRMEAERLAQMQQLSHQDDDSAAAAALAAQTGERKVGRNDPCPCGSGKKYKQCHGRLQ
SMILES,Percent Effect [1] [%],Percent Effect [2] [%],Percent Effect [3] [%],Percent Effect [4] [%],Percent Effect [5] [%],Percent Effect [6] [%],Percent Effect [7] [%],Percent Effect [8] [%],Percent Effect [9] [%],Percent Effect [10] [%],Percent Effect [11] [%]
CN(CCc1ccccc1)c1cnn(CC(=O)N2CCSCC2)c(=O)c1,-1.2,0,19.7,12.4,-4.5,2.73,-1.6,4.15,1.07,2.5,0.365
Cc1ccc(NC(C)C(=O)NCc2cccs2)cc1C (stereo not given),-1.89,16.4,6.74,8.58,0.196,-4.54,17.8,21.3,-1.07,20,-5.22
N#CC1(C(=O)N2CCN(Cc3ccon3)CC2)CCC1,-1.32,5.06,1.56,6.56,-7.84,9.89,1.56,23.8,0.493,1.27,-3.39
c1cnn(Cc2cn3c(n2)CN(Cc2nccs2)CC3)c1,-2.43,-36.4,-0.581,-1.53,5.23,5.81,12.2,4.15,9.52,26.9,-6.74
CCS(=O)(=O)N1CCC2(CCCN(Cc3cc(OC)ccc3F)C2)C1 (stereo not given),-4.17,6.94,-5.98,-4.29,-2.23,0.883,14.6,16.9,6.32,7.69,-4.39
Cc1nccn1C1CCCN(C(=O)c2ccc3c(c2)nnn3C)C1 (stereo not given),-3.52,10.5,-2.69,0.191,-4.95,5.75,9.9,3.52,4.43,6.17,-4.12
CCCN1CCN(C(=O)C(C)n2cc(Br)cn2)CC1 (stereo not given),-1.59,15.6,5.22,7.33,3.05,-137,10.3,-2.4,7.53,21,-7.35
Cn1cnnc1S(=O)(=O)C1CCN(S(=O)(=O)c2c(Cl)cccc2Cl)CC1,-1.95,0,5.5,-4.3,-1.76,-2.27,4.97,6.49,0,0,0.0853
Cc1cc(C(=O)NCc2ccnc(N(C)C)c2)c(C)o1,-4.79,23.4,-3.99,-6.37,-5.24,-1.42,8.62,-12,4.85,12.2,-10.6
CCC(NC(=O)C1CCN(S(C)(=O)=O)CC1)c1ccc(OC)c(OC)c1 (stereo not given),-2.12,-2.6,3.25,-1.28,-1.48,-5.52,11.2,-4.52,3.23,1.24,3.51
CCS(=O)(=O)c1ccc(N2CCC(NC(=O)c3cnn(C)c3)CC2)cc1,-5.94,2.67,-5.84,34.3,10.2,-2.08,16.2,21.8,1.64,13.6,-5.47
Cc1nc(C2CCCN2C(=O)c2cc3c(s2)CCCC3)no1 (stereo not given),-3.05,0,2.69,3.43,3.95,4.98,3.51,5.26,-0.49,0,5.53
O=C(CCCc1cn[nH]c1)N1C[C@@H](CN2CCOCC2)[C@@H](CO)C1,-5.38,-5.48,0.507,-3.16,-2.74,-2.27,4.08,5.26,0,-5,-2.89
O=C(Cc1ccccn1)N1CCN(C(=O)c2cccc3[nH]ncc23)CC1,-1.44,3.8,15.9,-3.99,-0.103,2.8,5.15,4.63,5.21,5.06,-0.724
Cc1cnc(CN2CCCC(c3cc(C(N)=O)[nH]n3)C2)o1 (stereo not given),1.3,24.3,-15.7,-4.2,0.472,-16.8,17.1,-3.25,5.42,18.5,-9.23
CC(C)c1n[nH]c(C2CN(C(=O)CCn3ccccc3=O)CCO2)n1 (stereo not given),-3.88,1.27,3.8,-2.89,-3.18,-2.37,2.92,-3.42,3.12,7.59,-5.25
CC(C)c1nccn1C1CCCN(C(=O)c2cnc[nH]2)C1 (stereo not given),-5.4,10.5,-5.59,16.2,5.32,0.719,10.1,-0.618,5.42,16.1,-3.38
CC(C)(C)NC(=O)CNC(=O)CCc1ccccc1Br,-3.98,15.3,-5.91,3.62,4.37,23.4,21.8,-3.55,6.32,7.69,-2.98
Cc1ccc(NC2CCN(C(=O)CN(C)C3CC3)CC2)nn1,-4.6,-6.33,-0.261,16.3,-3.79,0.645,6.69,-12.3,4.17,7.59,-6.68
Cc1cc(CN2CCC(CNC(=O)c3ccc(O)c(Cl)c3)C2)[nH]n1 (stereo not given),-4.67,2.7,-0.362,22.1,-8.7,2.23,5.24,4.66,2.15,11.1,-0.611
